Reference: the supplement of paper PMC10849652
Targets with a hit are over-represented here; the source holds about 7,900 in all. About 0.6% of all pairs of compound and target were hits. Values without a mark were called inactive.

What follows are targets tested with C1=CC(=CC=C1C2=NC3=C(N2)C=C(C=C3)C(=O)N)OC4=CC=C(C=C4)Cl (assay: log2 fold change, soluble protein after heating vs DMSO (PISA); higher = thermal stabilisation; K562 cells, 10 uM, 30 min; active = over 0.2 and 3.5 SD of the protein, either way, in both replicates (recomputed)).
How it was run: (§1)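 Values are thermal stability changes relative to control samples and are taken from duplicates. They are stated as log2 fold changes. Before quantification by TMTpro 16plex LC-MS/MS with equalised channel sums, K562 cells at 2×10^6 cells/mL were treated with 10 μM compound for 30 min, heated in aliquots for 3 min across 48°C-58°C, pooled, extracted in PBS with 0.5% NP-40 at 4°C, and centrifuged at 21,000xg for 90 min to give the soluble supernatant.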

Sequence of UniProt Q02224 (Q02224 whole entry, looked up): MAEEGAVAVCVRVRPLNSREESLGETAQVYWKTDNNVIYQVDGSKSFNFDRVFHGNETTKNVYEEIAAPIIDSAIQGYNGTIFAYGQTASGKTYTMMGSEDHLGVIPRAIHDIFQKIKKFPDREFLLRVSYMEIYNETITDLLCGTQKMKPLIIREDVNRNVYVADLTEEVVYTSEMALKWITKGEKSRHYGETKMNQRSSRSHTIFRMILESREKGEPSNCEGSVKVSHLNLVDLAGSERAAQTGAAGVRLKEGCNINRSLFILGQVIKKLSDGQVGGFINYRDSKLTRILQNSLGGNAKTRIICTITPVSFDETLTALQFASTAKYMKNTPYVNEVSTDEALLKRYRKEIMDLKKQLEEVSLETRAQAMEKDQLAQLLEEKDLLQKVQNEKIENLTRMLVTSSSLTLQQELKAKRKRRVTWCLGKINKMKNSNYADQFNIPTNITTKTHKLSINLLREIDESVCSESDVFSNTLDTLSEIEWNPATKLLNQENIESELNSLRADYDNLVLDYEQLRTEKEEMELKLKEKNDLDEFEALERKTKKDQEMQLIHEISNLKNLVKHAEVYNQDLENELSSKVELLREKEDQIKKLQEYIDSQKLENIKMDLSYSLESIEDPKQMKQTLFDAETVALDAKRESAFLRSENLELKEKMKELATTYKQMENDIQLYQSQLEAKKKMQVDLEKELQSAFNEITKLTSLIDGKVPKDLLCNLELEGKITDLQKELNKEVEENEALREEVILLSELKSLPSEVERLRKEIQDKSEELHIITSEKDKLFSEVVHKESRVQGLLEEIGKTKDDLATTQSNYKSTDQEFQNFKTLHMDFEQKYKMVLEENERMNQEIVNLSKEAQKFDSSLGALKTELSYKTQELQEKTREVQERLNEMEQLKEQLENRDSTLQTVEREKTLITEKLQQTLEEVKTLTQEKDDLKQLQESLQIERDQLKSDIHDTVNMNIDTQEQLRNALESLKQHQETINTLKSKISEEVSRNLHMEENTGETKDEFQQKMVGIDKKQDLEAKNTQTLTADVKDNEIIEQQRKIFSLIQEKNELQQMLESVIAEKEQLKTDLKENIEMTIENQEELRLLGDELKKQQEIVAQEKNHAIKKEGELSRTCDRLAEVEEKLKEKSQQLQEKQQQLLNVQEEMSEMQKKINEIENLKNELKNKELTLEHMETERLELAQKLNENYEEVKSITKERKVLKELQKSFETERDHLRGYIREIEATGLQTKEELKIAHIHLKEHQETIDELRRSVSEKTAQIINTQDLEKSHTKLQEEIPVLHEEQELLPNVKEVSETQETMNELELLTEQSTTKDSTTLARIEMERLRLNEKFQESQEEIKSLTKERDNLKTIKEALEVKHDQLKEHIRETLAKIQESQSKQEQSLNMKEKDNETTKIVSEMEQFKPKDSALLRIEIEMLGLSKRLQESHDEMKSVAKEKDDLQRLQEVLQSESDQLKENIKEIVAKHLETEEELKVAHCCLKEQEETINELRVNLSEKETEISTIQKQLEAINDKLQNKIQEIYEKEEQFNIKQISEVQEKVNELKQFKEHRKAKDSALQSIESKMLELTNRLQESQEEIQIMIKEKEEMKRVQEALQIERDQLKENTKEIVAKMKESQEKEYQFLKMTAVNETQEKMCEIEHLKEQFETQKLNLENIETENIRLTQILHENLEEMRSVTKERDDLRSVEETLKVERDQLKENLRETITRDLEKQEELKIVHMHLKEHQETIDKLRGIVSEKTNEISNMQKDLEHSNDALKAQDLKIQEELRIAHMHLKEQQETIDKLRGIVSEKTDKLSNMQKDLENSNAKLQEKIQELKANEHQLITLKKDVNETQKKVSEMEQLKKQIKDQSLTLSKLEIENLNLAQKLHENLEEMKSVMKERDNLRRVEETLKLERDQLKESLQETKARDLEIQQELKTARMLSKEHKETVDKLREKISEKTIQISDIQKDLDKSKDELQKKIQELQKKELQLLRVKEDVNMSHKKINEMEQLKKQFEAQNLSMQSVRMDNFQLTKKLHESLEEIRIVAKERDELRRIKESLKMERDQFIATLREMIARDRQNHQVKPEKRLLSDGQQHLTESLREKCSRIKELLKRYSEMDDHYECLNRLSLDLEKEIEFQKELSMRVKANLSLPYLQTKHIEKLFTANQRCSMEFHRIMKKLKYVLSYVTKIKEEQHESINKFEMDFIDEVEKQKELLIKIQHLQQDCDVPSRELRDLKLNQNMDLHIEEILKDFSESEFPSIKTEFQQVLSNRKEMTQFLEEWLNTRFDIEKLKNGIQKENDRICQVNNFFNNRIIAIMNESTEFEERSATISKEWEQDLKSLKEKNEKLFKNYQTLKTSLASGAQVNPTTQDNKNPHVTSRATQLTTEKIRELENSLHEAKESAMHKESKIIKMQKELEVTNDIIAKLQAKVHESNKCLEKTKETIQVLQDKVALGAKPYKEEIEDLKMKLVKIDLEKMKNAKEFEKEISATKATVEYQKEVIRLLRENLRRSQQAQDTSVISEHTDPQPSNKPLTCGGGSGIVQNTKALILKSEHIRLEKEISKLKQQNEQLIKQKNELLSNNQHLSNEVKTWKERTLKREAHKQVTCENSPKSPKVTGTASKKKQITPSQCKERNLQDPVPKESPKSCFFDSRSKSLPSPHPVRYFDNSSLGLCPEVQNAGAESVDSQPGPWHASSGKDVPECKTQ
Sequence of UniProt P46527 (P46527 whole entry, looked up): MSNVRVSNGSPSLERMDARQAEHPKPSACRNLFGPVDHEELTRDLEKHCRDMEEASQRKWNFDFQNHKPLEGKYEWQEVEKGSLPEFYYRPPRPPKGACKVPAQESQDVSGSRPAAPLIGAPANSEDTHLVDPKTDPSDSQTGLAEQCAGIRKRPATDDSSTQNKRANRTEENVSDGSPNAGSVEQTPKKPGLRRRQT
Sequence of UniProt Q00537 (Q00537 whole entry, looked up): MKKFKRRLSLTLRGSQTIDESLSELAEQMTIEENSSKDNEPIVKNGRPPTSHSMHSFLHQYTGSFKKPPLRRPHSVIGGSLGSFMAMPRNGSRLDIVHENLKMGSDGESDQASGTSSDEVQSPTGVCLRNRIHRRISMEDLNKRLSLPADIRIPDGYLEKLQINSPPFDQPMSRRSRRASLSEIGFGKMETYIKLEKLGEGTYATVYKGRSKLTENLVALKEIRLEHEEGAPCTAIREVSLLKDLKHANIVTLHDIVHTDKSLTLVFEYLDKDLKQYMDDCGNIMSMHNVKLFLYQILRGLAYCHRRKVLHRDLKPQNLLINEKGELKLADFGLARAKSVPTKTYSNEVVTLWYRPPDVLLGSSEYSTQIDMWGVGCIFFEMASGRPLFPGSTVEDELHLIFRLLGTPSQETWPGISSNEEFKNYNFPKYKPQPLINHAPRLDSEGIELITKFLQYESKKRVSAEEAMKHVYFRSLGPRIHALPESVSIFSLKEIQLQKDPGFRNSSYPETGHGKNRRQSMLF
Sequence of UniProt A8MTT3 (A8MTT3 whole entry, looked up): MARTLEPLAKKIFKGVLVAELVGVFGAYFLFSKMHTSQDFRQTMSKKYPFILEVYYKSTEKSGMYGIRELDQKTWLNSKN
Sequence of UniProt P51790 (P51790 whole entry, looked up): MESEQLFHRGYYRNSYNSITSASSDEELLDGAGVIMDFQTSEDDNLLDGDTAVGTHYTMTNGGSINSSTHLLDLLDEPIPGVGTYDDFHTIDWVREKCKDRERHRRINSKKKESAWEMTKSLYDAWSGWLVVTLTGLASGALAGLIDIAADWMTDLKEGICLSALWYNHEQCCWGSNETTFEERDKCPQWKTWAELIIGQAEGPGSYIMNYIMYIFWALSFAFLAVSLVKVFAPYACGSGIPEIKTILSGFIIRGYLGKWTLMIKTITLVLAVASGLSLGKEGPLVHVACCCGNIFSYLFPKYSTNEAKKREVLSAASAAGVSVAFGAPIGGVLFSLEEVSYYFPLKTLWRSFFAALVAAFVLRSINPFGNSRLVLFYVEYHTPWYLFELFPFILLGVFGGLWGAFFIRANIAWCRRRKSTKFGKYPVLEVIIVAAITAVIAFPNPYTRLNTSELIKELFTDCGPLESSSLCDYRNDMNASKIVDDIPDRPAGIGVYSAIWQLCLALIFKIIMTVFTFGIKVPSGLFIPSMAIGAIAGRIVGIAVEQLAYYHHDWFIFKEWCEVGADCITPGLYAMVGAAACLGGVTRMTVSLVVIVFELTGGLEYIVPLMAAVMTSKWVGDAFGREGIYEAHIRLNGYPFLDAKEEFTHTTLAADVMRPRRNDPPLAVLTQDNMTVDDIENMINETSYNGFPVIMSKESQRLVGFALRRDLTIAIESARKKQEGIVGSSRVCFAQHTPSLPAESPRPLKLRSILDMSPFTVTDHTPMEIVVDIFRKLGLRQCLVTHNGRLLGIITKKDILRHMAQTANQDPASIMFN
Sequence of UniProt P30305 (P30305 whole entry, looked up): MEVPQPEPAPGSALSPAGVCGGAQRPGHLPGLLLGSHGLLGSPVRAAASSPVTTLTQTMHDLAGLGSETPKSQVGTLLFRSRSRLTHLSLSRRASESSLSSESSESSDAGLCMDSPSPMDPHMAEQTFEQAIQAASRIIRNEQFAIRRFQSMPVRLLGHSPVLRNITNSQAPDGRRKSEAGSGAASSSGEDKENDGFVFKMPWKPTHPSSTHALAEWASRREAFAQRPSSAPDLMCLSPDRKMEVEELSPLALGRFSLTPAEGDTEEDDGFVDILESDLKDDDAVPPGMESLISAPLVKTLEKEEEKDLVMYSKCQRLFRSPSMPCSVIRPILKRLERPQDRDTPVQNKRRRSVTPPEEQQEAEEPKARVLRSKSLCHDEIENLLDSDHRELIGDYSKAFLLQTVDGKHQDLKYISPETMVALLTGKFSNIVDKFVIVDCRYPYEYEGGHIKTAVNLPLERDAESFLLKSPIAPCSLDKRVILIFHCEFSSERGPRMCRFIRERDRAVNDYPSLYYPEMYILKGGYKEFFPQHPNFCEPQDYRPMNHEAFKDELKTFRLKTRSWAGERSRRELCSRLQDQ
Sequence of UniProt O75956 (O75956 whole entry, looked up): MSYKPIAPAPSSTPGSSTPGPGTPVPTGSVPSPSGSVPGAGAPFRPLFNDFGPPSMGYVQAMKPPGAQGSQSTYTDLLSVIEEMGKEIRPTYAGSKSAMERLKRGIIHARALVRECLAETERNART

| Target | log2 fold change |
| --- | --- |
| CDK2AP2 (UniProt O75956) | 0.043 |
| CD84 (UniProt Q9UIB8) | 0.099 |
| CDKN1B (UniProt P46527) | 0.064 |
| CORO2A (UniProt Q92828) | -0.011 |
| CLUH (UniProt O75153) | -0.042 |
| CNN3 (UniProt Q15417) | -0.088 |
| CDK17 isoform 2 (UniProt Q00537) | -0.075 |
| CENPE (UniProt Q02224) | -0.096 |
| CCNDBP1 (UniProt O95273) | 0.105 |
| CLSPN (UniProt Q9HAW4) | 0.02 |
| CLPTM1L (UniProt Q96KA5) | 0.063 |
| CMTM3 (UniProt Q96MX0) | -0.044 |
| CLN8 (UniProt Q9UBY8) | 0.01 |
| CDC25B isoform 4 (UniProt P30305) | 0.044 |
| CDK4 (UniProt P11802) | -0.086 |
| CLCN3 (UniProt P51790) | -0.045 |
| CEBPZOS (UniProt A8MTT3) | 0.015 |
| COX17 (UniProt Q14061) | -0.009 |

Each target was assayed with C1=CC2=C(C=CC(=C2)/C=C\3/C(=O)NC(=NCC4=CC=CS4)S3)N=C1 in the same assay as above.
How it was run: as §1

| Target | log2 fold change |
| --- | --- |
| CLUH, A0A494C0R8 | 0.127 |
| CHAF1A (UniProt Q13111) | 0.027 |
| CLINT1 isoform 3 (UniProt Q14677) | 0.026 |
| CCNC (UniProt P24863) | 0.096 |
| CLPP (UniProt Q16740) | 0.042 |
| COX7B (UniProt P24311) | -0.081 |
| CLN5 (UniProt O75503) | 0.023 |
| CDK19 (UniProt Q9BWU1) | 0.111 |
| CAV2 (UniProt P51636) | -0.018 |
| CDK5 (UniProt Q00535) | -0.014 |
| CLTB (UniProt P09497) | -0.02 |
| COG2 (UniProt Q14746) | 0.478 |
| C15orf41 (UniProt Q9Y2V0) | -0.018 |
| CNOT4 isoform 9 (UniProt O95628) | 0.089 |
| C19orf54 (UniProt Q5BKX5) | -0.005 |
| CLASP2 (UniProt O75122) | -0.211 |
| CCND3 (UniProt P30281) | 0.143 |
| CDCA2 (UniProt Q69YH5) | 0.048 |

| Target | log2 fold change |
| --- | --- |
| CDK2AP2 (UniProt O75956) | 0.063 |
| CD84 (UniProt Q9UIB8) | 0.01 |
| CDKN1B (UniProt P46527) | -0.217 |
| CORO2A (UniProt Q92828) | -0.001 |
| CLUH (UniProt O75153) | 0.137 |
| CNN3 (UniProt Q15417) | 0.054 |
| CDK17 isoform 2 (UniProt Q00537) | -0.123 |
| CENPE (UniProt Q02224) | -0.875 (active) |
| CCNDBP1 (UniProt O95273) | -0.011 |
| CLSPN (UniProt Q9HAW4) | -0.035 |
| CLPTM1L (UniProt Q96KA5) | 0.032 |
| CMTM3 (UniProt Q96MX0) | 0.034 |
| CLN8 (UniProt Q9UBY8) | 0.212 |
| CDC25B isoform 4 (UniProt P30305) | -0.062 |
| CDK4 (UniProt P11802) | 0.329 |
| CLCN3 (UniProt P51790) | 0.023 |
| CEBPZOS (UniProt A8MTT3) | 0.039 |
| COX17 (UniProt Q14061) | 0.035 |

Each target was assayed with C1=CC2=NC=CN=C2C=C1/C=C/3\C(=O)NC(=O)S3 in the same assay as above.
How it was run: as §1

| Target | log2 fold change |
| --- | --- |
| CLUH, A0A494C0R8 | 0.235 |
| CHAF1A (UniProt Q13111) | 0.135 |
| CLINT1 isoform 3 (UniProt Q14677) | 0.05 |
| CCNC (UniProt P24863) | 0.256 |
| CLPP (UniProt Q16740) | 0.003 |
| COX7B (UniProt P24311) | 0.057 |
| CLN5 (UniProt O75503) | 0.016 |
| CAV2 (UniProt P51636) | -0.559 |
| CDK5 (UniProt Q00535) | 0.052 |
| CLTB (UniProt P09497) | 0.039 |
| CNOT4 isoform 9 (UniProt O95628) | 0.018 |
| CLASP2 (UniProt O75122) | 0.133 |
| CCND3 (UniProt P30281) | 0.289 |
| CDK2AP2 (UniProt O75956) | 0.103 |
| CDKN1B (UniProt P46527) | -0.049 |
| CORO2A (UniProt Q92828) | 0.127 |
| CLUH (UniProt O75153) | 0.324 (active) |
| CNN3 (UniProt Q15417) | 0.056 |
| CDK17 isoform 2 (UniProt Q00537) | -0.081 |
| CENPE (UniProt Q02224) | 0.098 |
| CCNDBP1 (UniProt O95273) | 0.034 |
| CLSPN (UniProt Q9HAW4) | 0.032 |
| CLPTM1L (UniProt Q96KA5) | 0.018 |
| CMTM3 (UniProt Q96MX0) | 0.066 |
| CLN8 (UniProt Q9UBY8) | 0.099 |
| CDC25B isoform 4 (UniProt P30305) | 0.131 |
| CDK4 (UniProt P11802) | 0.11 |
| CLCN3 (UniProt P51790) | 0.07 |
| CEBPZOS (UniProt A8MTT3) | 0.074 |
